From PubChem BioAssay (NCI)
This is part of a sample that, as a whole, favours compounds with a hit. Of some 79,000 tested, about 15% had one in any assay. The source made the active and inactive calls. Rule as the data show it: active = growth inhibition above about 70%; inactive = the rest.

Experiments:
[1] = NCI Yeast Anticancer Drug Screen. Data for the rad50 strain (AID 155);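 also: 0% = growth of vehicle-only cultures of the same strain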; settings: S. cerevisiae rad50 strain growth inhibition; at 50.0 µM; active compounds read high
Procedure, shortened: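 Growth of the mutant yeast was measured after compound exposure and referenced to vehicle-treated cultures.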

[2] = NCI Yeast Anticancer Drug Screen. Data for the mec2-1 strain (AID 157); settings: S. cerevisiae mec2-1 strain, at 50.0 µM, active compounds read high
Procedure, shortened: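 Compounds were applied to mec2-1 yeast cells. Their growth was then compared with that of vehicle-treated cultures to give growth inhibition.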

[3] = NCI Yeast Anticancer Drug Screen. Data for the sgs1 mgt1 strain (AID 161);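 also: 0% = growth of cultures given vehicle only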; settings: S. cerevisiae sgs1 mgt1 strain, at 50.0 µM, active compounds read high
Procedure, shortened: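 This yeast growth screen uses a strain with defined DNA-repair lesions; compound-treated growth is compared with vehicle-treated growth.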

[4] = NCI Yeast Anticancer Drug Screen. Data for the cln2 rad14 strain (AID 165);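 also: 0% = growth equal to vehicle treated cultures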; settings: S. cerevisiae cln2 rad14 strain, at 50.0 µM, active compounds read high
Procedure, shortened: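 Strain: cln2 rad14 yeast, altered in cell cycle control and DNA damage repair. Read-out: growth inhibition vs vehicle.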

[5] = NCI Yeast Anticancer Drug Screen. Data for the bub3 strain (AID 167); settings: S. cerevisiae bub3 mutant strain, at 50.0 µM, active compounds read high
Procedure, shortened: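 Whole-cell yeast assay. The mutant strain was incubated with compounds, and growth inhibition was determined by comparison with vehicle-treated cells.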

[6] = NCI Yeast Anticancer Drug Screen. Data for the mlh1 rad18 strain (AID 175); settings: S. cerevisiae mlh1 rad18 strain growth inhibition; at 50.0 µM; active compounds read high
Procedure, shortened: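 A repair-deficient yeast strain is exposed to test compound, and growth is scored relative to vehicle-treated controls.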

Measured: growth inhibition

C1=Cc2ccccc2/C1=C\C=C\c1ccccc1
inactive: [1] 19.1% | [2] 8.75% | [3] -2.35% | [4] -11.4% | [5] 2.8% | [6] 18.1%

CCCCCCCCCCCCCCCCCCOCCCCCC
inactive: [1] -8.65% | [2] -30.1% | [3] -19.8% | [4] 4.2% | [5] -10.3% | [6] -7.55%

COc1ccc(CCN=C2OCc3ccccc32)cc1OC
inactive: [1] 36.1% | [2] -49.6% | [3] -42.6% | [4] -18.6% | [5] -21.5% | [6] -50.7%

O=C1C2CCC(C2)C12CC1(c3ccccc3)C(=O)c3ccccc3N1O2 (configuration not stated)
inactive: [1] -9% | [2] -31.6% | [3] -25.1% | [4] 8.85% | [5] 0.25% | [6] -27.4%

CCCCOC(=S)Nc1ccc(S(=O)(=O)c2ccc(NC(=S)OCCCC)cc2)cc1
inactive: [1] 23.4% | [2] 0.15% | [3] 13.4% | [4] 9.35% | [5] -4.9% | [6] -9.65%

COc1ccc(CC2c3cc(OC)c(OC)cc3C=CN2C)cc1OC (configuration not stated)
inactive: [1] 20.8% | [2] 4.55% | [3] 24.1% | [4] 14.9% | [5] 35.6% | [6] 2.3%

C/C(=N\NC(=O)C[N+](C)(C)C)c1sc(-c2cccnc2)nc1C
inactive: [1] 5.4% | [2] -26.1% | [3] 6.5% | [4] 20.9% | [5] -4.4% | [6] -4.05%

CCCCCc1ccccc1OCC1CO1 (configuration not stated)
inactive: [1] 6.75% | [2] -9.15% | [3] -17.6% | [4] 11.6% | [5] 5.1% | [6] 27.2%

O=NN(CCCl)C(=O)NC1CCC(CC2CCC(NC(=O)N(CCCl)N=O)CC2)CC1 (configuration not stated)
inactive: [1] 24.9% | [2] 5.6% | [3] 8.05% | [4] 29.5% | [5] -6.45% | [6] 10.6%

O=[N+]([O-])c1ccc(S(=O)(=O)N/N=C/c2ccco2)cc1
inactive: [1] 14.6% | [2] 5.95% | [3] 0.9% | [4] 9.75% | [5] 13.2% | [6] 23.9%

O=C(Cc1ccccc1)NC(CSSCC(NC(=O)Cc1ccccc1)C(=O)O)C(=O)O (configuration not stated)
inactive: [1] 26.3% | [2] 10.8% | [3] 36.6% | [4] -37.1% | [5] 3.2% | [6] 11.1%

COC(=O)c1nc(N)nc(C(=O)OC)c1C(=O)C(C)(C)C
inactive: [1] -11.1% | [2] -10.8% | [3] -25.9% | [4] -23.6% | [5] -41.6% | [6] -28.8%

COc1cc(Nc2nc3ccc(C(F)(F)F)cc3nc2-c2ccccc2)cc(OC)c1OC
inactive: [1] 0.05% | [2] 4.2% | [3] -36% | [4] -12.2% | [5] -9.3% | [6] -22.9%

Nc1cc2c(cc1Br)-c1c(C(=O)O)cccc1C2=O
inactive: [1] -20% | [2] 9.3% | [3] -2.4% | [4] 7.1% | [5] 11.2% | [6] -13.1%

CCCCC(CN(C)C)C(=O)/C=C/c1ccccc1 (configuration not stated)
inactive: [1] 23.2% | [2] 2.9% | [3] 32.9% | [4] -0.7% | [5] 17.4% | [6] 27.8%

O=c1c2ccccc2c(=O)n2n1C1CCC2C1
inactive: [1] 7.05% | [2] -0.55% | [3] -7.9% | [4] -3.75% | [5] 1.85% | [6] -6.15%

CCN(CC)CCNc1cc(C)nc(/N=C(\N)Nc2ccc(Cl)cc2)n1
inactive: [1] 23.9% | [2] 1.05% | [3] 18.1% | [4] -14.8% | [5] 11.6% | [6] 30.8%

CCOC(=O)C(=O)c1cn(C)c(=O)n(C)c1=O
inactive: [1] 12.1% | [2] 2.85% | [3] 1.3% | [4] 3.8% | [5] 0.9% | [6] 10.6%

COc1ccc(C(O)c2cc(C(F)(F)F)cc(C(F)(F)F)c2)cc1OC (configuration not stated)
inactive: [1] 9.2% | [2] -11.6% | [3] 11.2% | [4] 8.2% | [5] 22.9% | [6] 14.3%

CCOC1OC(C2COC(=S)O2)C(O)C1O (configuration not stated)
inactive: [1] 9.35% | [2] -2.15% | [3] 7.85% | [4] -4.1% | [5] -0.15% | [6] 13.6%

CC(=O)OC/C=C(C)/C=C/C=C(C)/C=C/C1=C(C)CCCC1(C)C
inactive: [1] -15.4% | [2] -34% | [3] -20.3% | [4] -2.25% | [5] 12.5% | [6] -55%

CC(=O)Oc1nc2ccccc2n1C(C)=O
inactive: [1] 15.3% | [2] 20.9% | [3] 20.6% | [4] -5.1% | [5] 39.5% | [6] 5.55%

COc1cccc(-c2ccccc2)c1
inactive: [1] 7.35% | [2] 10.9% | [3] -11.3% | [4] 3.2% | [5] 14.6% | [6] -16.6%

CC(C)CN1CC(C)C(=O)NC1=O (configuration not stated)
inactive: [1] 1.4% | [2] -3.4% | [3] -2.45% | [4] 3.85% | [5] 1% | [6] 5.4%

c1ccc(-c2c[s+]cc(-c3ccccc3)c2)cc1
active: [1] 98.7% | [2] 98.9% | [3] 99.2% | [4] 98.5% | [5] 78.2% | [6] 99.2%

Cc1cc(=O)c(CO)n[nH]1
inactive: [1] 8.75% | [2] 15.2% | [3] 3.7% | [4] 6.8% | [5] 3.45% | [6] 19.5%

COC(=O)Nc1c2c(nc3ccccc13)-c1ccccc1C(C)(C)C2OC (configuration not stated)
inactive: [1] 49.5% | [2] 12.6% | [3] 58.1% | [4] -7.7% | [6] 67%
active: [5] 84%

Fc1ccc(N=C2c3ccccc3-c3ccccc32)cc1
inactive: [1] 6.35% | [2] -1.9% | [3] -0.25% | [4] 5.3% | [5] 1.65% | [6] 1.15%

O=C(O)C(c1ccccc1)C(O)C1CCCCC1 (configuration not stated)
inactive: [1] 0.8% | [2] -1.75% | [3] -1.15% | [4] -13.1% | [5] -8.1% | [6] 4.5%

c1ccc(C[S][Sn]([c]2ccccc2)([c]2ccccc2)[c]2ccccc2)cc1
active: [1] 97.5% | [2] 96.2% | [3] 97% | [4] 94.4% | [5] 97% | [6] 93%

C=CCC12CC(O)C(O)CC1(OC)OC(c1cc(OC)c(OC)c(OC)c1)C2C (configuration not stated)
inactive: [1] -1.1% | [2] -8.75% | [3] -8.1% | [4] -4.75% | [5] 4.35% | [6] 7.9%

O=C(O)c1ccc(Br)cc1C(=O)O
inactive: [1] 7.6% | [2] 3.6% | [3] 1.5% | [4] 4.35% | [5] 4.65% | [6] -1.6%

Oc1ccc(Br)cc1C=Nc1ccccc1
inactive: [1] 26.3% | [2] 18.9% | [3] 40.8% | [4] 29.4% | [5] 26.2% | [6] 14.9%

O=C(CN(Cc1ccccc1)Cc1ccccc1)C(O)C1OC(c2ccccc2)OCC1O (configuration not stated)
inactive: [1] 1.45% | [2] -5.55% | [3] -2.3% | [4] -4.5% | [5] -1.65% | [6] -4.1%

CCOC(=O)C1=C(Nc2cccc3ccccc23)OC/C1=N\NC(=O)c1ccccc1O
inactive: [1] 24.2% | [2] 28.6% | [3] 20.3% | [4] 14.8% | [5] 27.8% | [6] 12.8%

CN(C)CCCn1c2ccccc2c2cnccc21
inactive: [1] 0.5% | [2] -10.9% | [3] -17.6% | [4] -54.5% | [5] -48.2% | [6] 14.8%

O/N=C1\CC2(N3CCOCC3)CCC1(Cc1ccccc1)CC2
inactive: [1] 36% | [2] 52.6% | [3] 60.2% | [4] 55.6% | [5] 38.8% | [6] 49.4%

CC(=O)N=C1CSc2ccccc2N1C
inactive: [1] -1.15% | [2] -7.2% | [3] -7.9% | [4] -40.4% | [5] -15.5% | [6] -8.9%

CCCCCCCC(=O)OCC1OC(n2cc(F)c(=O)[nH]c2=O)C(NC(=O)OCc2ccccc2)C(OC(=O)CCCCCCC)C1O (configuration not stated)
inactive: [1] 20.2% | [2] 4.05% | [3] 13.4% | [4] 14.3% | [5] 0.35% | [6] 38.3%

NCCN(Cc1ccccc1)C1CC1
inactive: [1] 5.4% | [2] -33.6% | [3] 9.35% | [4] 15.3% | [5] -16.2% | [6] -1.05%

C=CC1CCC[N+]1(CC(=O)OCC)Cc1ccccc1 (configuration not stated)
inactive: [1] -15.2% | [2] -13.9% | [3] -25.2% | [4] 3.7% | [5] -2.15% | [6] -10.8%

CCOC(=O)/C(Cc1cc(=O)n(C)c2ccccc12)=N\Nc1ccccc1
inactive: [1] 2.85% | [2] -12.2% | [3] 2.6% | [4] -4.6% | [5] 10.6% | [6] -6.75%
